# Results from PubChem BioAssay (NCATS).
# Results filed as inconclusive are left out. Calls of active or inactive are those of the source. Calls follow the shape of the dose curve; as a rule, active = well fitted curve in the direction sought with a large enough effect; inconclusive = small, poorly fitted or top-dose-only effect, or another doubt; inactive = no such curve, though single readings can be large; an effect the other way counts as inactive or inconclusive.
# What was measured:
# [1] = qHTS of pediatric cancer cell lines to identify multiple opportunities for drug repurposing: Primary screen for A673 cells (AID 1347092); also: nearly all actives have a fitted effect of over 45% in size; also: potency is read from the fitted curve at half-maximal effect
# Method in brief: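 Cell viability of A673 measured by CellTiter-Glo ATP luminescence after 48 hours compound exposure. Dilution series spanned 0.78 nM to 46 µM (MIPE, 11-point) or 0.59 nM to 46 µM (NPC, 8-point); bortezomib 2.3 uM positive control.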
# [2] = qHTS of pediatric cancer cell lines to identify multiple opportunities for drug repurposing: Primary screen for SK-N-MC cells (AID 1347093); also: potency is read from the fitted curve at half-maximal effect
# Method in brief: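 Metabolically active cells were quantified by ATP-dependent luminescence (CellTiter-Glo, 15 min at room temperature) following 48 h treatment. Cells had been plated at 500-1,000 per well and settled for 5 h beforehand.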
# [3] = qHTS of pediatric cancer cell lines to identify multiple opportunities for drug repurposing: Primary screen for U-2 OS cells (AID 1347096); also: nearly all actives have a fitted effect of over 50% in size
# Method in brief: (§1)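 Cells (500-1,000/well) rested 5 h, then received compounds for 48 h; metabolically active cells were measured by CellTiter-Glo luminescence. Final concentrations spanned up to 46 µM (MIPE, 11-point) or 0.59 nM-46 µM (NPC, 8-point) in primary screens, 11-point in follow-ups.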
# [4] = qHTS of pediatric cancer cell lines to identify multiple opportunities for drug repurposing: Primary screen for Saos-2 cells (AID 1347097); also: nearly all actives have a fitted effect of over 40% in size; also: potency is read from the fitted curve at half-maximal effect
# Method in brief: (§2)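 Plated cells (500-1,000 per well, growth media) were allowed to settle for 5 hours, treated with compound dilutions for 48 hours, then lysed with CellTiter-Glo for 15 min at room temperature before luminescence reading.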
# [5] = qHTS of pediatric cancer cell lines to identify multiple opportunities for drug repurposing: Primary screen for NB1643 cells (AID 1347099); also: nearly all actives have a fitted effect of over 50% in size; also: potency is read from the fitted curve at half-maximal effect
# Method in brief: as §2
# [6] = qHTS of pediatric cancer cell lines to identify multiple opportunities for drug repurposing: Primary screen for LAN-5 cells (AID 1347100); also: potency is read from the fitted curve at half-maximal effect
# Method in brief: as §1
# [7] = qHTS of pediatric cancer cell lines to identify multiple opportunities for drug repurposing: Primary screen for RD cells (AID 1347104); also: nearly all actives have a fitted effect of over 55% in size; also: potency is read from the fitted curve at half-maximal effect
# Method in brief: as §2
# [8] = qHTS of pediatric cancer cell lines to identify multiple opportunities for drug repurposing: Primary screen for MG 63 (6-TG R) cells (AID 1347105); also: nearly all actives have a fitted effect of over 50% in size; also: potency is read from the fitted curve at half-maximal effect
# Method in brief: as §2
# [9] = qHTS of pediatric cancer cell lines to identify multiple opportunities for drug repurposing: Primary screen for control Hh wild type fibroblast cells (AID 1347106); also: nearly all actives have a fitted effect of over 55% in size; also: potency is read from the fitted curve at half-maximal effect
# Method in brief: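 Viability after 48 h compound treatment at 37C, 500-1,000 cells/well, read as ATP luminescence with CellTiter-Glo. Primary screens used 11-point (MIPE, 0.78 nM-46 µM) or 8-point (NPC, 0.59 nM-46 µM) final concentrations; follow-up screens used 11-point dilutions.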
# [10] = qHTS of pediatric cancer cell lines to identify multiple opportunities for drug repurposing: Primary screen for Rh41 cells (AID 1347108); also: nearly all actives have a fitted effect of over 70% in size; also: potency is read from the fitted curve at half-maximal effect
# Method in brief: as §2
# [11] = qHTS of pediatric cancer cell lines to identify multiple opportunities for drug repurposing: Primary screen for BT-37 cells (AID 1347094); also: series mostly up to about 57 µM
# Method in brief: as §2
# [12] = qHTS of pediatric cancer cell lines to identify multiple opportunities for drug repurposing: Confirmatory screen for NB1643 cells (AID 1347109); also: nearly all actives have a fitted effect of over 45% in size; also: potency is read from the fitted curve at half-maximal effect
# Method in brief: as §1
# [13] = qHTS of pediatric cancer cell lines to identify multiple opportunities for drug repurposing: Confirmatory screen for A673 cells (AID 1347110);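 also: potency is read from the fitted curve at half-maximal effect; cells exposed to compound for 48 h before the viability read; nearly all actives have a fitted effect of over 65% in size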
# Method in brief: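 Viability was read as ATP luminescence (CellTiter-Glo) after 48 h of compound exposure at 37 C in A673 cells seeded at 500-1,000/well. Titrations reached 46 uM final, with 11 points in the confirmatory screen. Concentration-response curves were fitted directly.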
# [14] = qHTS of pediatric cancer cell lines to identify multiple opportunities for drug repurposing: Primary screen for NB-EBc1 cells (AID 1347095); also: potency is read from the fitted curve at half-maximal effect
# Method in brief: as §2
# [15] = qHTS of pediatric cancer cell lines to identify multiple opportunities for drug repurposing: Primary screen for SK-N-SH cells (AID 1347098); also: nearly all actives have a fitted effect of over 65% in size; also: potency is read from the fitted curve at half-maximal effect
# Method in brief: as §1
# [16] = qHTS of pediatric cancer cell lines to identify multiple opportunities for drug repurposing: Primary screen for Rh18 cells (AID 1347102); also: nearly all actives have a fitted effect of over 65% in size; also: potency is read from the fitted curve at half-maximal effect
# Method in brief: as §1
# [17] = qHTS of pediatric cancer cell lines to identify multiple opportunities for drug repurposing: Primary screen for OHS-50 cells (AID 1347103); also: nearly all actives have a fitted effect of over 40% in size; also: potency is read from the fitted curve at half-maximal effect
# Method in brief: as §1
# [18] = qHTS of pediatric cancer cell lines to identify multiple opportunities for drug repurposing: Primary screen for Rh30 cells (AID 1347107); also: nearly all actives have a fitted effect of over 75% in size; also: potency is read from the fitted curve at half-maximal effect
# Method in brief: as §1
# [19] = qHTS of pediatric cancer cell lines to identify multiple opportunities for drug repurposing: Confirmatory screen for SK-N-MC cells (AID 1347111);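 also: potency is read from the fitted curve at half-maximal effect; cells exposed to compound for 48 h before the readout; nearly all actives have a fitted effect of over 70% in size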
# Method in brief: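 Seed 500-1,000 cells/well; rest 5 h at 37 degrees C. Pin-transfer compounds, 11-point titration. Incubate 48 h. Add CellTiter-Glo, 15 min RT, read luminescence.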
# [20] = qHTS of pediatric cancer cell lines to identify multiple opportunities for drug repurposing: Primary screen for BT-12 cells (AID 1347101); also: nearly all actives have a fitted effect of over 25% in size
# Method in brief: as §1
Structure (SMILES),Potency [1],Potency [2],Potency [3],Potency [4],Potency [5],Potency [6],Potency [7],Potency [8],Potency [9],Potency [10],Potency [11],Potency [12],Potency [13],Potency [14],Potency [15],Potency [16],Potency [17],Potency [18],Potency [19],Potency [20]
c1ccc2c(Cc3c[nH]c4ccccc34)c[nH]c2c1,2.35 µM (active),0.833 µM (active),inactive,18.7 µM (active),4.18 µM (active),23.5 µM (active),14.8 µM (active),5.9 µM (active),4.69 µM (active),14.8 µM (active),,,,,,,,,,
COc1ccc2c(Oc3ccc(NC(=O)c4c(C)n(CC(C)(C)O)n(-c5ccccc5)c4=O)cc3F)ccnc2c1,23.5 µM (active),14.8 µM (active),,26.4 µM (active),,,,,inactive,,inactive,inactive,14.7 µM (active),,,,,,,
CN(C[C@@H]1COCCO1)S(=O)(=O)Nc1ccc2ccc3ncc(-c4cnn(C)c4)cc3c(=O)c2c1,7.43 µM (active),2.96 µM (active),,,,14.8 µM (active),,,inactive,,,,,7.43 µM (active),17.1 µM (active),14.8 µM (active),1.22 µM (active),inactive,,
CCOc1ccc(Nc2nc(-c3c(C)nc4ccccn34)cs2)cc1,0.003 µM (active),0.0047 µM (active),inactive,inactive,inactive,,inactive,inactive,inactive,inactive,,,0.131 µM (active),,,inactive,0.0039 µM (active),inactive,0.0928 µM (active),
CN(C)Cc1ccc(-c2nc3cccc4c3n2CCNC4=O)cc1,11.8 µM (active),11.8 µM (active),inactive,,23.5 µM (active),,16.6 µM (active),inactive,,inactive,,,,16.6 µM (active),21.5 µM (active),inactive,,inactive,,
N#CC(=C(N)Sc1ccccc1N)C(C#N)=C(N)Sc1ccccc1N,2.35 µM (active),2.96 µM (active),inactive,,20.9 µM (active),,5.26 µM (active),,inactive,18.7 µM (active),,,,inactive,,,27.3 µM (active),,,
CC1(C)CCC2=C(O1)c1ccccc1C(=O)C2=O,23.5 µM (active),23.5 µM (active),inactive,18.7 µM (active),23.5 µM (active),,33.2 µM (active),,inactive,18.7 µM (active),,23.3 µM (active),,18.7 µM (active),,,,23.5 µM (active),,
O=C(NOCC(O)CO)c1cc(Br)c(F)c(F)c1Nc1ccc(I)cc1F (configuration not stated),9.35 µM (active),0.132 µM (active),,,,inactive,0.148 µM (active),,inactive,inactive,inactive,,,,0.341 µM (active),inactive,,,,
CCOC1OC(=O)C[C@H]1NC(=O)[C@@H]1CCCN1C(=O)[C@@H](NC(=O)c1ccc(N)c(Cl)c1)C(C)(C)C (some centres not stated),0.118 µM (active),14.8 µM (active),inactive,1.18 µM (active),,0.833 µM (active),,,inactive,,,,,8.33 µM (active),,,,inactive,,
COC(=O)[C@@H]1[C@H]2C[C@H]3c4[nH]c5ccccc5c4CCN3C[C@@H]2CC[C@@H]1O,inactive,inactive,inactive,,inactive,inactive,inactive,inactive,inactive,inactive,,,,inactive,,,inactive,inactive,,inactive
N[C@H](CSC(c1ccccc1)(c1ccccc1)c1ccccc1)C(=O)O,9.35 µM (active),14.8 µM (active),inactive,9.35 µM (active),inactive,,,inactive,inactive,inactive,,,,11.8 µM (active),inactive,inactive,6.11 µM (active),inactive,,
COCCOc1nc(-c2ccc(Cl)c(Cl)c2)n(-c2ccc(NC(=O)CCl)cc2)n1,4.69 µM (active),4.69 µM (active),inactive,,16.6 µM (active),,,,inactive,,,,,16.6 µM (active),,,6.11 µM (active),,,
COc1ccc(-n2c(C)c([N+](=O)[O-])c3ccc(O)cc32)cc1,7.43 µM (active),1.18 µM (active),inactive,inactive,5.9 µM (active),inactive,,inactive,inactive,,,,,inactive,19.2 µM (active),inactive,,,,
Cc1cc(OCCCc2c(C(=O)O)n(Cc3cccnc3)c3c(-c4c(COc5ccc(N6CCN([S+](C)(=O)[O-])CC6)cc5)nn(C)c4C)cccc23)cc(C)c1Cl,23.5 µM (active),5.9 µM (active),inactive,18.7 µM (active),23.5 µM (active),,29.6 µM (active),29.6 µM (active),inactive,,,16.5 µM (active),,23.5 µM (active),,,,,20.8 µM (active),
O=C(O)CCC1CCC(c2cc(F)ccc2F)(S(=O)(=O)c2ccc(Cl)cc2)CC1 (configuration not stated),1.48 µM (active),0.0662 µM (active),,,2.35 µM (active),2.35 µM (active),14.8 µM (active),9.35 µM (active),inactive,5.9 µM (active),,inactive,,inactive,,,,inactive,20.8 µM (active),
Clc1cc(Cl)cc(CNc2ncncc2-c2ccc3c(c2)OCO3)c1,14.8 µM (active),13.2 µM (active),inactive,16.6 µM (active),,,,,inactive,,,,,11.8 µM (active),,,,inactive,,
